Test in all cases: DAPPL (digital affinity profiling via proximity ligation, sequencing); 10 mM Tris-HCl pH 7.5, 50 mM NaCl, 1 mM DTT, 4% glycerol, room temperature, 30 min; GST-TFs on glutathione beads, 16-mer random dsDNA library, 0.1% formaldehyde crosslink after washing; high values mean tight binding
Common to all, as to conditions: protein: recombinant; tags: N-terminal GST; dsDNA, one strand shown

Test [1] concerns the target T1, FLI1 (Homo sapiens, UniProt Q01543 1-452).
T1 sequence: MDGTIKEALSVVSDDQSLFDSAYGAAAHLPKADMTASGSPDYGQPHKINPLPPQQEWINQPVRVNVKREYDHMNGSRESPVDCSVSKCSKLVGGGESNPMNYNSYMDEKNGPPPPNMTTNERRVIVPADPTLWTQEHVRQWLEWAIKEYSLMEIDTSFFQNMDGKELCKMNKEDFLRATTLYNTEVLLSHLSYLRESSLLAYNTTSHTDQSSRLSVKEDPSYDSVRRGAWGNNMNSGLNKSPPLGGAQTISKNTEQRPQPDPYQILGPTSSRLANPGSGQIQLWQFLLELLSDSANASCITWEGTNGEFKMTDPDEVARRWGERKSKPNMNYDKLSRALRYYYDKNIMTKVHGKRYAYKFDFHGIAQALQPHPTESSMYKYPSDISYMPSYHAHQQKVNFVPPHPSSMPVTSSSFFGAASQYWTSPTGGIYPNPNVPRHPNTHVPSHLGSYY
The method, boiled down:
(§1)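 Binding signal is given per hexamer as its read frequency for a factor divided by its frequency in the tag-only sample. GST-fused human transcription factors were expressed in yeast, captured on glutathione beads, barcoded with DNA and pooled with that sample, then incubated with 200 nmole of a 16-mer random double-stranded DNA library in Tris/NaCl/DTT/glycerol buffer for 30 min at room temperature. The pools were then washed, crosslinked, proximity-ligated, amplified by PCR and sequenced on an Illumina NextSeq500.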

In test [2] the target is T2, ELK1 (Homo sapiens, UniProt P19419 1-428).
T2 sequence: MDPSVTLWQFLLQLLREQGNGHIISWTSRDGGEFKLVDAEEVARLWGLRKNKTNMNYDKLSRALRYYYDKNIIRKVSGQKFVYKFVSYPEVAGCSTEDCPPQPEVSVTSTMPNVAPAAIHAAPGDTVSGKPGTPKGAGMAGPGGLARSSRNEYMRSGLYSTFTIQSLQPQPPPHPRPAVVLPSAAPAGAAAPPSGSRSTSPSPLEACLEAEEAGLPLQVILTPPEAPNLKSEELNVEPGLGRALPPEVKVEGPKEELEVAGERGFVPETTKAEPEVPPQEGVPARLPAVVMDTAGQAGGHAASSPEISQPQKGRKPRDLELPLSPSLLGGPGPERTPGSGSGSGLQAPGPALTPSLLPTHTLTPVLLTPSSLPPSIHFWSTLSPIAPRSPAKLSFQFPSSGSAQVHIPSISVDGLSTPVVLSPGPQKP
The method, boiled down:
as §1

Test [3] concerns the target T3, GABPA (Homo sapiens, UniProt Q06546 1-454).
T3 sequence: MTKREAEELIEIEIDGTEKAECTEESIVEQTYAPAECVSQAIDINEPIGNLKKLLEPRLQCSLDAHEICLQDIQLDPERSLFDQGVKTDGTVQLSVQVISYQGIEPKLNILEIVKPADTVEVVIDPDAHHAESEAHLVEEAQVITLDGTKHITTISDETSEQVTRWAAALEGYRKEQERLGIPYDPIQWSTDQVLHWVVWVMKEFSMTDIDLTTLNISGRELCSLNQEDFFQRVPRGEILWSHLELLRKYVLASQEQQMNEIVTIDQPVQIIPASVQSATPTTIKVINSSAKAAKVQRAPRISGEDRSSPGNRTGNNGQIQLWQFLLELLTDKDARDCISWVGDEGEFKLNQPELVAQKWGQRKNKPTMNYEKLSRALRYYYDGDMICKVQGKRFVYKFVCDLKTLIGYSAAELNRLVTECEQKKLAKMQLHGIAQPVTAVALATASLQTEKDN
The method, boiled down: as §1

For test [4], the target named is T4, ERG (Homo sapiens, UniProt P11308 1-479).
T4 sequence: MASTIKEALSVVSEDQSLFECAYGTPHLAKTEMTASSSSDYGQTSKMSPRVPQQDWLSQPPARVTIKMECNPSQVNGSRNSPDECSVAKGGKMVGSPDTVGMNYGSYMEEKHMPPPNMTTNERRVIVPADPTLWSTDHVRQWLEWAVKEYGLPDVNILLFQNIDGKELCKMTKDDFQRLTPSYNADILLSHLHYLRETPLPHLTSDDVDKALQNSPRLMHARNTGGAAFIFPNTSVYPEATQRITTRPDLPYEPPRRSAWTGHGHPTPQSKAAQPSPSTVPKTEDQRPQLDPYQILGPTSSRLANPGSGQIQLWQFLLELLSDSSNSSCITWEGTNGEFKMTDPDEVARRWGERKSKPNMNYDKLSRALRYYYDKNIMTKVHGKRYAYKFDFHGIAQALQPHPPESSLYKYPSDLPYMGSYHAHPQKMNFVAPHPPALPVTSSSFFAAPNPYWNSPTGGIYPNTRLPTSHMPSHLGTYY
The method, boiled down:
as §1

The target of test [5] is ELF1 (Homo sapiens, UniProt P32519 1-619). Put shortly: as §1
Test [6] deals with T5, EHF (Homo sapiens, UniProt Q9NZC4 1-300).
T5 sequence: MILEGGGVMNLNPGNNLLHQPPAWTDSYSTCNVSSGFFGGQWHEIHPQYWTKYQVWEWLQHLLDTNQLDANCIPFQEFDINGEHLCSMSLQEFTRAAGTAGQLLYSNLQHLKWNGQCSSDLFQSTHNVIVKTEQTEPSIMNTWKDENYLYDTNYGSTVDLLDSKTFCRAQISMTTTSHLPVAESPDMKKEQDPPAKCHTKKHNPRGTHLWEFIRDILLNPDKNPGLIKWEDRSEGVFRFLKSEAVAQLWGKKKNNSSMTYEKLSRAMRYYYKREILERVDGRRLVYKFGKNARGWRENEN
Put shortly:
as §1

Test [7] deals with SPI1 (Homo sapiens, UniProt P17947 1-270). Put shortly:
as §1

Test [8] concerns the target SPIB (Homo sapiens, UniProt Q01892 1-262). Put shortly:
as §1

Test [9] has as its target T6, ELK3 (Homo sapiens, UniProt P41970 1-407).
T6 sequence: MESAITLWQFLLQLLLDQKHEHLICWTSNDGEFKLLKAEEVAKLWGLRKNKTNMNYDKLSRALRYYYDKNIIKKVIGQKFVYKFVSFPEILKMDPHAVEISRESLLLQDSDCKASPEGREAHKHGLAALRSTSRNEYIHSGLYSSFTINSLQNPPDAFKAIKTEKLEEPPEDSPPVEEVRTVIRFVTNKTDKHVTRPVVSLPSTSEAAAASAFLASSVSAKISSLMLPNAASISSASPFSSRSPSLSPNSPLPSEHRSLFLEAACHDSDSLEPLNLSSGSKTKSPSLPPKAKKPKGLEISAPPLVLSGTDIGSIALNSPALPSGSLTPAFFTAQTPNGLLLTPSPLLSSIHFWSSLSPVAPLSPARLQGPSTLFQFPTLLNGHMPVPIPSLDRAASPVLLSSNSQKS
The method, boiled down: as §1

In test [10] the target is T7, FEV (Homo sapiens, UniProt Q99581 1-238).
T7 sequence: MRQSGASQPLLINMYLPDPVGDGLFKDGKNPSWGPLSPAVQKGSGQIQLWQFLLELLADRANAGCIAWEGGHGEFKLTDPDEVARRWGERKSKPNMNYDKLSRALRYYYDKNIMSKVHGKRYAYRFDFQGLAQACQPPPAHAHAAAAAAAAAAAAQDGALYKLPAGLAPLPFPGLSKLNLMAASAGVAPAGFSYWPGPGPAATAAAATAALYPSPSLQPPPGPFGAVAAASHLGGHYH
The method, boiled down:
as §1

Test [11] deals with ETV5 (Homo sapiens, UniProt P41161 1-510). Put shortly: as §1
In test [12] the target is T8, SPIC (Homo sapiens, UniProt Q8N5J4 1-248).
T8 sequence: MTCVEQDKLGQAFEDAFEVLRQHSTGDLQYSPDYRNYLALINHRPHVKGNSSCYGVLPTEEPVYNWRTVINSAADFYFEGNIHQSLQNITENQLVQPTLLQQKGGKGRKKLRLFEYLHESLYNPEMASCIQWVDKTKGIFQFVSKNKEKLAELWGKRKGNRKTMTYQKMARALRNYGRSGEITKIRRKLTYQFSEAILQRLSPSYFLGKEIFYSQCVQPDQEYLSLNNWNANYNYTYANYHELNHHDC
Put shortly: as §1

The target in test [13] is ELF4 (Homo sapiens, UniProt Q99607 1-663). Put shortly:
as §1

Test [14] addresses T9, ELK4 (Homo sapiens, UniProt P28324-2 1-405).
T9 sequence: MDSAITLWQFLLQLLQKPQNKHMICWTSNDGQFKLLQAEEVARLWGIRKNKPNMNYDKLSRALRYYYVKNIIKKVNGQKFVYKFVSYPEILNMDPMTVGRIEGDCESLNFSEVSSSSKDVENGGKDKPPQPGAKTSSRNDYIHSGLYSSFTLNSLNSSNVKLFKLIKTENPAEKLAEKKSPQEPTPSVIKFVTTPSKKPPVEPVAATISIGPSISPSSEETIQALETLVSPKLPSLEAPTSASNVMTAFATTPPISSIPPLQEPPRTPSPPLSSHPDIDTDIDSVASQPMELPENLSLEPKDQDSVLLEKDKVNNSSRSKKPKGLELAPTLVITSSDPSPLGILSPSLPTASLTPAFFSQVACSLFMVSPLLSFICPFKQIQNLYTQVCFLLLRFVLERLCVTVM
Put shortly:
as §1

Test [15] has as its target T10, ETV2 (Homo sapiens, UniProt O00321 1-342).
T10 sequence: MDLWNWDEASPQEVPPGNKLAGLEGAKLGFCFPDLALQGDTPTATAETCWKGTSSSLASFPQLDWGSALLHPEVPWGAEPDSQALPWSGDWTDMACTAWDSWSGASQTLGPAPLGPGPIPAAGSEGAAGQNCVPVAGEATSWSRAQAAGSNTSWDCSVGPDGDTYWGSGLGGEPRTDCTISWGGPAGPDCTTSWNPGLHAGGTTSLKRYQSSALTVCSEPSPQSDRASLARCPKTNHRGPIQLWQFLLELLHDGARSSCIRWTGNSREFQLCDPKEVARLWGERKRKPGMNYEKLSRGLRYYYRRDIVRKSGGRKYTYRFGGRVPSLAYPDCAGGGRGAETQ
The method, boiled down: as §1

In test [16] the target is ETV1 (Homo sapiens, UniProt P50549 1-477). Put shortly: as §1
Sequence of ETV1 (P50549 whole entry): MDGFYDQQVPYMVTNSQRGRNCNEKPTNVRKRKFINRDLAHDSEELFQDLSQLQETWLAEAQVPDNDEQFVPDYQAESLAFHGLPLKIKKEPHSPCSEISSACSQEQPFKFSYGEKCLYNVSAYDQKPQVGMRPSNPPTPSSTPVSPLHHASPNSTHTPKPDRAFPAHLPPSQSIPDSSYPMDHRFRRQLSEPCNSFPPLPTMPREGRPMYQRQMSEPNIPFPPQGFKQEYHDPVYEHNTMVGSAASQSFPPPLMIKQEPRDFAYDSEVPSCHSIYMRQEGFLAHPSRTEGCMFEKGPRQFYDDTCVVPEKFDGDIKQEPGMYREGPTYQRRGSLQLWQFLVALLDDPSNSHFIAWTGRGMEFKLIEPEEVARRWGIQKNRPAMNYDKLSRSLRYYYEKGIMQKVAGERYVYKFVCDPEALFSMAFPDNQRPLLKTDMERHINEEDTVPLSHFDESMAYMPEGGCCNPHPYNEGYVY

Sequence of SPIB (Q01892 whole entry): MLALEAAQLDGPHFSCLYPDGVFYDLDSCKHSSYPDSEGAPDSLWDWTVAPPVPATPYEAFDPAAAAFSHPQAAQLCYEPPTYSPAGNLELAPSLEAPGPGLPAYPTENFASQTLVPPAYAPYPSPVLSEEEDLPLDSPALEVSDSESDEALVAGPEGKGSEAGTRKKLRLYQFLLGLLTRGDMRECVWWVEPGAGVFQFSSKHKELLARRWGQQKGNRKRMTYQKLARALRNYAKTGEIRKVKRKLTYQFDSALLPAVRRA
Sequence of ELF1 (P32519 whole entry): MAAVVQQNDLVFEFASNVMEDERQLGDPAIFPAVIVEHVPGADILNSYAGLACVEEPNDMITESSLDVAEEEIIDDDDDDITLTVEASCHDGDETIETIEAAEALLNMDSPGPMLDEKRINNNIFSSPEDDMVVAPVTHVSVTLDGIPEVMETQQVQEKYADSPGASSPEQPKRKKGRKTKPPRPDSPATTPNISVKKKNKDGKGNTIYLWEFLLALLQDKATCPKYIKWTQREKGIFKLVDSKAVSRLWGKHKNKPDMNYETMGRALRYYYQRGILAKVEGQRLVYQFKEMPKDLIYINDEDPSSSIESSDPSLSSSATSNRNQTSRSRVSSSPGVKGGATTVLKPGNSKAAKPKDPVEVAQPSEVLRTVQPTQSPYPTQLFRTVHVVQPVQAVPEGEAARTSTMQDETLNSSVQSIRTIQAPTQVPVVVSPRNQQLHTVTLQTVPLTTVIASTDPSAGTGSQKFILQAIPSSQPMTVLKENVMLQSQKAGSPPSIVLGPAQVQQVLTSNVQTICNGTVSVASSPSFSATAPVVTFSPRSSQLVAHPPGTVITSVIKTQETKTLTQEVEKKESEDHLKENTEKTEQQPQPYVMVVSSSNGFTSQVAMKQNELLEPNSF
Sequence of ELF4 (Q99607 whole entry): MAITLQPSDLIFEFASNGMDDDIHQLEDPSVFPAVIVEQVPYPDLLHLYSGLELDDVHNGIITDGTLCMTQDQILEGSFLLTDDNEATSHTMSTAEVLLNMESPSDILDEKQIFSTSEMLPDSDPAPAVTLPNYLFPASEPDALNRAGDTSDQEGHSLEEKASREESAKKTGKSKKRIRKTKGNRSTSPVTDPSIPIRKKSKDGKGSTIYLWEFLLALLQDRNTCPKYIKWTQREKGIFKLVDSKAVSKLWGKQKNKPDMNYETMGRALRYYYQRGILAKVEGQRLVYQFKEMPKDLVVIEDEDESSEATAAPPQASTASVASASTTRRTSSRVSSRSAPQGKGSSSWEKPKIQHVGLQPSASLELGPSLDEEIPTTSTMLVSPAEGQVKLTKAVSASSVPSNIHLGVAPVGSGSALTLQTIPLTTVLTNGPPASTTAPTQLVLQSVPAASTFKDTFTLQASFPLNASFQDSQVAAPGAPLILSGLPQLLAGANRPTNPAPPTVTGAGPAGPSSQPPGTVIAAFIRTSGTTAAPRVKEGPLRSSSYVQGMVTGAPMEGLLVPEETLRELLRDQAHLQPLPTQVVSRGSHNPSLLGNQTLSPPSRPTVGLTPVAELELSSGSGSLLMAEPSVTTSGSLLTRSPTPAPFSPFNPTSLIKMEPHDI
Sequence of ETV5 (P41161 whole entry): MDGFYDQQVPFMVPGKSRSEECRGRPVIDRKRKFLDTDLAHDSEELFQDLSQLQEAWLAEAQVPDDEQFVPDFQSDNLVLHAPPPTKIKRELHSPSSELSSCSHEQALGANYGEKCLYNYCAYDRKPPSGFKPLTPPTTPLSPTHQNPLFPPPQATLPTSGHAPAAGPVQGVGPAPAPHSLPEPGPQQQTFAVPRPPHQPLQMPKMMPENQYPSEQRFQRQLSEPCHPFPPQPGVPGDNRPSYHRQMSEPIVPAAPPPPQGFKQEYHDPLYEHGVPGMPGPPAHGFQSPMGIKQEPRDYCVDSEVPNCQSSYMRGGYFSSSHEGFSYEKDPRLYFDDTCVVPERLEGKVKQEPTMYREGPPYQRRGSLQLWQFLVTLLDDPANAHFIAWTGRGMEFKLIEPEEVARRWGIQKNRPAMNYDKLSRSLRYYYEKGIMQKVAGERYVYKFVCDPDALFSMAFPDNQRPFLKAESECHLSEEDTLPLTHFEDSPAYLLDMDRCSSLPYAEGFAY

ATGTGT: the binding signal is 1.04 fold enrichment (6-mer frequency, TF over GST control) in test [1]; 1.11 fold enrichment (6-mer frequency, TF over GST control) in [2]; 1.06 fold enrichment (6-mer frequency, TF over GST control) in [3]; 1.03 fold enrichment (6-mer frequency, TF over GST control) in test [4]; 1.03 fold enrichment (6-mer frequency, TF over GST control) in test [5]; 1.08 fold enrichment (6-mer frequency, TF over GST control) in [6]. The binding signal in [7] is 1.08 fold enrichment (6-mer frequency, TF over GST control); in test [8] it was 1.11 fold enrichment (6-mer frequency, TF over GST control); in [9], 1.06 fold enrichment (6-mer frequency, TF over GST control); in [10], 1.02 fold enrichment (6-mer frequency, TF over GST control); in test [11], 1.16 fold enrichment (6-mer frequency, TF over GST control); in test [12], 1.17 fold enrichment (6-mer frequency, TF over GST control). Besides, the binding signal is 1.08 fold enrichment (6-mer frequency, TF over GST control) in test [13]; 1.05 fold enrichment (6-mer frequency, TF over GST control) in test [14]; 1.11 fold enrichment (6-mer frequency, TF over GST control) in [15]; 1.18 fold enrichment (6-mer frequency, TF over GST control) in test [16].
On to CGTATG, for which the binding signal in test [1] is 1.1 fold enrichment (6-mer frequency, TF over GST control); in [2], 1.1 fold enrichment (6-mer frequency, TF over GST control); in [3], 1.08 fold enrichment (6-mer frequency, TF over GST control); in test [4], 1.03 fold enrichment (6-mer frequency, TF over GST control); in [5], 1.1 fold enrichment (6-mer frequency, TF over GST control); in [6], 1.1 fold enrichment (6-mer frequency, TF over GST control). Besides, the binding signal in test [7] was 1.07 fold enrichment (6-mer frequency, TF over GST control); in [8] it was 1.09 fold enrichment (6-mer frequency, TF over GST control); in test [9] it was 1.13 fold enrichment (6-mer frequency, TF over GST control); in [11] it was 1.09 fold enrichment (6-mer frequency, TF over GST control); in [12], 1.07 fold enrichment (6-mer frequency, TF over GST control); in test [13] it was 1.04 fold enrichment (6-mer frequency, TF over GST control). The binding signal is 1 fold enrichment (6-mer frequency, TF over GST control) in [14]; 1.09 fold enrichment (6-mer frequency, TF over GST control) in test [15]; 1.04 fold enrichment (6-mer frequency, TF over GST control) in test [16].

The record behind these values is publication PMC7862700, “An all-to-all approach to the identification of sequence-specific readers for epigenetic DNA modifications on cytosine”.
